# Bioassay records: PubChem BioAssay, National Center for Advancing Translational Sciences (NCATS)
# DRD3 antagonist = antagonists of human D3 dopamine receptor. D3R cells, DiscoveRx beta-arrestin luminescence, antagonist mode; active compounds read low. P35462. max response, negative = inhibition, %. 360,000 tested, 2.5% active. AID 652054; in the data active means max response below about -50%; inconclusive means no clear call, values can overlap the other calls
# Target sequence (P35462 whole entry, looked up): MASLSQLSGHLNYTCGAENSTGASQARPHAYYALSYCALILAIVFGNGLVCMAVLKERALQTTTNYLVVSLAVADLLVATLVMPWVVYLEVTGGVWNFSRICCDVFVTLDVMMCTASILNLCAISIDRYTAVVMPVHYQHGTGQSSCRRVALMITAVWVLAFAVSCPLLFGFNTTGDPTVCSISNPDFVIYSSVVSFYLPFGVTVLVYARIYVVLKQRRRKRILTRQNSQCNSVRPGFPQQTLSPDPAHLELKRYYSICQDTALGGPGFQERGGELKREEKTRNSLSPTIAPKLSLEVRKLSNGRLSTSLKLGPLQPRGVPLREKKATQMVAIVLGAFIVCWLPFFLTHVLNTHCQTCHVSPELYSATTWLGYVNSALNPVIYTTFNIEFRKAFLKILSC
#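 Cells plated overnight at 1500 cells/well, then exposed to library compounds with dopamine controls for 90 minutes at 37 degrees C. DiscoveRx reagent added for 30–60 minutes at room temperature; luminescence read, quantitative HTS format.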
# IL-1B inflam inh = inhibitors of inflammasome signaling (IL-1 beta secretion). THP-1 LPS/ATP IL-1B secretion, AlphaLISA, 16 h; active compounds read low. activity change, % at 57.5 µM. 360,000 tested, 4.7% active; in the data active means activity change below about -50%; inconclusive means mostly about -30% to -49%
#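 Secreted IL-1B measured by AlphaLISA bead assay after 16 h compound exposure of THP-1 cells; compounds (final up to 57.5 uM) added 1 h before LPS (250 ng/mL) and ATP (1.25 mM) stimulation; lower signal means less secretion.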
# S2 tox = cell viability loss in ATXN counter-screen. S2 cells (HEK-293 line with an ATXN2-luciferase reporter) viability, CellTiter-Fluor protease fluorescence, 24 h. Potency, µM (titrated, usually from 56.7 µM), hits mostly cytotoxic. 400,000 tested, 0.49% active. AID 651635; further: nearly all actives have a fitted effect of over 40% in size
# a7 integrin act = activates integrin-mediated alleviation for muscular dystrophy; alpha7betagal myoblasts, beta-gal FDG fluorescence, 48 h; Potency, µM (series often up to 38.3 µM), usual class: activators; 350,000 tested, 0.064% active; further: nearly all actives have a fitted effect of over 60% in size
#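 Alpha7betagal+/- myoblasts (passage 13) were plated 16-24 hr, then exposed to compounds (1:260 dilution of DMSO stock) for 48 hours at 37C. After MPER lysis, β-galactosidase reporter activity was read as FDG fluorescence (ex 480/em 540) after 30 minutes.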
# D3 ag = D3 dopamine receptor (human) agonism. P35462. D3R DiscoveRx beta-arrestin cells, luminescence, 90 min. max activation, %. 410,000 tested, 0.58% active; in the data active means max activation above about 30%
#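 Cells at 1500/well, incubated overnight, then treated with pinned compounds (dopamine as control) for 90 min at 37 degrees C. DiscoveRx reagent added for 30 - 60 minutes at room temperature; luminescence read.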
# ATXN2 expr inh = reduces ATXN2 reporter expression in HEK-293 cells; HEK-293 ATXN2-luciferase reporter, luminescence, 24 h; Potency, µM (titrated, usually from 57 µM), most hits filed as inhibitors; 360,000 tested, 0.72% active; AID 1745845; further: nearly all actives have a fitted effect of over 55% in size
#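 qHTS (up to 57 uM final) was run with 24 h compound exposure of reporter cells at 37 °C. Each well was multiplexed: SteadyGlo luminescence measured ATXN2-luciferase expression after a fluorogenic Gly-Phe-AFC viability readout (25 uM final).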
# A number is an active result; n = inactive; u = inconclusive; x = no result shown; [ ] = dose if it differs, or a comment. A selection: hits, their analogues and other compounds. The true share with any hit is near 7%. Unless noted, the call rests on the fitted dose curve; in most records, active means well fitted curve in the direction sought with a large enough effect; inconclusive means small, poorly fitted or top-dose-only effect, or another doubt; inactive means no such curve, though single readings can be large; an effect the other way counts as inactive or inconclusive.
SMILES,DRD3 antagonist,IL-1B inflam inh,S2 tox,a7 integrin act,D3 ag,ATXN2 expr inh
CCS(=O)(=O)Nc1cccc(-c2ccc3nnc(-c4cccnc4)n3n2)c1,n,-54,n,n,n,n
COc1ccccc1N1CCN(Cc2ccsc2)CC1,-92,n,n,n,n,n
O=C(CP(=O)(c1ccccc1)c1ccccc1)N/N=C/c1cc(Br)cc(Br)c1O,u,n,n,n,n,10µM
CC(C)(C)c1cc(=O)n(-c2ccccc2)[nH]1,n,-97,n,n,n,u
O=C(CNC(=O)c1ccccc1Br)N/N=C/c1cc(Br)ccc1O,n,n,n,n,n,10µM
N#CCCN(C(=O)CCl)c1cccc(Cl)c1,n,-70,x,n,n,u
CCOC(=O)c1cc(-c2ccc(C)cc2)n(CCC(=O)NCc2ccccc2)c1C,x,x,u,x,n,n
Clc1ccc(N=c2ssnc2Cl)nc1,n,n,u,n,n,x
CN(Cc1nc(-c2ccccc2)no1)C(=O)c1ccc2c(c1)OCO2,-50,n,n,n,n,n
COc1ccccc1N1CCN(C(CNC(=O)C2CCCCC2)c2cccnc2)CC1 (centres undefined),-70.5,n,n,n,n,n
O=C(CN1CCN(c2ccccn2)CC1)Nc1ccc(OCc2ccccc2)cc1,n,n,n,n,50,n
N/C(Cc1cccc2ccccc12)=N\OC(=O)c1cccs1,-75.6,n,n,n,n,n
CCOC(=O)c1nnn(-c2nonc2N)c1CN1CCCC1,n,n,n,n,n,n
CCn1c(COc2ccc(=O)n(-c3ccccc3)n2)nnc1SCC(=O)OC,n,n,n,n,n,n
COc1ccc2nc(SCC(=O)NC3CCCCC3C)[nH]c2c1 (centres undefined),n,n,n,n,n,n
O=C1CC(=O)N(Cc2ccco2)C(=S)N1,u,n,n,n,n,n
O=c1[nH]cnc2c1cnn2Cc1ccccc1Cl,n,n,n,n,n,n
COC(=O)c1ccccc1NC(=O)C1CC(=O)N(c2ccc(C)cc2)C1 (centres undefined),n,n,n,n,n,n
C=CCc1ccccc1OCC(O)CN1CCN(CCN2C(=O)c3cccc4cccc(c34)C2=O)CC1 (centres undefined),n,-70,u,n,n,28µM
C#CCOCCOCCOCCNc1nc(N2CCN(C(=O)CCCCCCCCCCNC(=O)Cn3cc(CCCCCN)nn3)CC2)nc(N2CCN(C(=O)CCCCCCCCCCNC(=O)[C@H]([C@@H](C)CC)n3cc(CCCCN=C(N)N)nn3)CC2)n1,-63,-110,16µM,n,n,20µM
CC1CC1C(=O)Nc1ccc(-c2ccccc2)cc1 (centres undefined),n,n,u,n,n,x
CN(CCN1CCc2ccccc2C1)Cc1nc(-c2ccc3c(c2)OCO3)no1,-70,n,n,n,n,n
CCOC(=O)N1CCN(C(=O)c2cccc(NS(=O)(=O)c3ccc(F)c(F)c3)c2)CC1,n,n,n,n,n,n
O=C1CCC(C(=O)N2CCCCCCC2)CN1Cc1cccc(C(F)(F)F)c1 (centres undefined),n,n,n,n,n,n
O=C1CC(C(=O)NC2CCCCC2)C(c2ccccc2)O1 (centres undefined),n,n,n,n,n,n
SMILES,DRD3 antagonist,IL-1B inflam inh,S2 tox,a7 integrin act,D3 ag,ATXN2 expr inh
Cc1cccc(N(C)S(=O)(=O)c2c(C(=O)N3CCCCCC3)c(C)n(C)c2C)c1,x,x,u,x,n,n
O=C(NCC1CCCO1)C1CCCN(S(=O)(=O)c2ccc(Cl)cc2)C1 (centres undefined),n,n,n,n,33.7,n
Cc1nc(/C=C\C(=O)O)c2cc(C)oc2n1,n,-66,n,n,n,n[11.3 µM]
CN(CC(=O)Nc1ccccc1C(F)(F)F)C(=O)CC1OC(=O)c2ccccc21 (centres undefined),n,n,n,n,n,n
COc1nc(Cl)cn(-c2ccc(C)cc2)c1=O,n,n,u,n,n,n
COc1ccc(C2NC(=S)NC3=C2CCCC3=C2SCCS2)cc1 (centres undefined),n,-82,n,n,n,n[11.3 µM]
